A selection: hits, their analogues and other compounds. The true share with any hit is near 4.1%.
PolyA inh = polyadenylation inhibitors in yeast reporter cells, primary screen, luminescence, S. cerevisiae. S. cerevisiae SKY197-pL101 polyadenylation reporter, beta-gal luminescence; efflux-impaired pdr1/pdr3 knockout yeast; score 100 = 6 SD above DMSO. activity score, % at 12 µM. 300,000 compounds, 0.02% hits;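 active = lowest replicate activity score at least 50, where 100 means six control SD above control mean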;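 also: yeast exposed to compound for 9 h at 30 °C; higher score means more reporter readthrough which indicates perturbed polyadenylation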
CaV13 ICDI inh = Primary screen for inhibitors of IQ motif and Ca2+-dependent inactivation inhibitor domain binding in CACNA1D, Förster resonance energy transfer in living cells, … | inhibition, % at 12.3 µM | 340,000 compounds, 0.098% hits | HEK cells, CFP/YFP FRET ICDI-IQ, plate reader, 10 min; percent FRET-ratio fall versus neutral wells;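 active = mean replicate inhibition of at least 30% and at least 1% of replicates passing that level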
PfM18AAP inh = PfM18AAP inhibitors, malaria aminopeptidase, primary screen, biochemical, QFRET, recombinant enzyme | inhibition, % at 7.35 µM | AID 1822, 2009 | 290,000 compounds, 1.2% hits | M18 aspartyl aminopeptidase (Plasmodium falciparum 3D7) | H-Glu-NHMec fluorogenic cleavage;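 active = inhibition above the campaign mean inhibition over all tested compounds plus 3 SD, cut at about 28% in these data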
ALR inh = inhibitors of human ALR sulfhydryl oxidase, primary screen, biochemical, H2O2 detection, HRP-luminol luminescence, single point. purified ALR, DTT oxidation. 290,000 compounds, 3.8% hits. inhibition, % (no concentration beside the values). FAD-linked sulfhydryl oxidase ALR (Homo sapiens), P55789. AID 485317, 2010;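 active = mean replicate inhibition above about 79%, with every replicate also reaching it, limit read from the data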
Target sequence (P55789 whole entry, looked up): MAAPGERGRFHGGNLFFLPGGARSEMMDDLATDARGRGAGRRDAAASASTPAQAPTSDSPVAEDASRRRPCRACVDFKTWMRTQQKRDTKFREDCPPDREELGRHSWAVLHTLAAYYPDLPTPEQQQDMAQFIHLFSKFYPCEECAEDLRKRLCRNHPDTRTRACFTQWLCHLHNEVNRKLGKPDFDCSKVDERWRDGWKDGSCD
IDE act = human IDE activators in live cells, primary screen, fluorescence polarization, HEK cells, FAbeta-B substrate. AID 493087, 2011. 340,000 compounds, 0.073% hits. Insulin-degrading enzyme (Homo sapiens), P14735. activation, % at 5.96 µM. FAbeta-B cleavage; 0% vehicle, 100% cell-free pure enzyme wells;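 active = activation above the mean of all tested compounds plus 3 SD, set per screening campaign, cut at about 17% in these data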
IDE cell inh = human IDE inhibitors in live cells, primary screen, fluorescence polarization, HEK cells, FAbetaB substrate; FAbetaB cleavage; inhibition, % at 5.59 µM; 320,000 compounds, 0.41% hits;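 active = percent inhibition above the average of all tested compounds plus 3 SD, set per screening campaign, cut at about 16% in these data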;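 also: IDE supplied by intact live HEK cells; FP after avidin binding of uncleaved biotin substrate so inhibition keeps polarization high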
A number is an active result; . = inactive; ? = inconclusive; / = no result shown.

SMILES	PolyA inh	CaV13 ICDI inh	PfM18AAP inh	ALR inh	IDE act	IDE cell inh
Cc1c(NC(C)C)c(=O)n(-c2ccccc2)n1C	/	.	/	97	.	.
COc1ccc(CNc2ncc(-c3cccc([N+](=O)[O-])c3)n2C)c(OC)c1OC	.	.	.	98	.	.
COc1ccccc1N1CC(C(=O)Nc2nnc(SCc3cccnc3)s2)CC1=O (centres undefined)	.	.	.	88	.	.
Oc1ccccc1N=Nc1ccccc1O	.	.	.	/	.	/
CC(=O)Nc1ccc(C2=NN(C)C(=NCc3ccccc3)SC2)cc1	.	.	.	99	.	.
CCOC(=O)C1=C(c2ccccc2)N=c2sc(=Cc3cc(OC)c(OC)c(OC)c3)c(=O)n2C1c1cccs1 (centres undefined)	/	.	/	/	/	/
Cc1cccn2c(=O)c3cc(C(=O)NCCN4CCOCC4)c(=N)n(Cc4ccc(F)cc4)c3nc12	.	102.0	.	.	.	.
CCOC(=O)c1c(CN2CCN(CCO)CC2)n(-c2ccccc2)c2cc(Br)c(O)cc12	.	.	.	.	.	.
CC(Oc1ccc(Cl)cc1)C(=O)N(C)CC(=O)Nc1ccc(N2CCOCC2)cc1 (centres undefined)	.	/	.	93	.	.
O=S(=O)(Nc1ccc(N2CCOCC2)cc1)c1ccc(Cl)s1	.	.	.	98	.	.
O=C(CSc1nc(O)c(C(c2ccccc2)c2ccccc2)c(=O)[nH]1)N1CCOCC1	.	.	.	91	.	.
Cc1ccc(C(=O)CSc2n[nH]c(-c3ccco3)n2)cc1C	.	.	.	97	.	.
COC(=O)c1ccc(OC(=O)c2ccccn2)cc1	.	.	.	95.5	.	.
O=C(NC(=S)Nc1ccc(N2CCCC2)cc1)c1ccccc1[N+](=O)[O-]	.	.	.	.	.	.
S=C(NCCN1CCOCC1)Nc1ccc(Br)cc1	.	.	.	?	.	.
Cc1ccccc1NC(=S)NN1CCN(C)CC1	.	.	.	.	.	.
NNC(=O)c1ccccc1CO	.	/	/	78.6	/	.
C=CCn1c(CNC(=O)c2cccs2)nnc1SCC(=O)c1ccc(Br)cc1	.	.	.	86	.	.
O=C(CSc1nnc(-c2ccc(O)cc2)n1Cc1ccco1)c1ccccc1	.	.	.	94	.	.
Cc1ccc(C)c(C(=O)CSc2nc(N)cc(=O)[nH]2)c1	.	.	.	.	.	.
COc1ccc(C(=O)CSc2n[nH]c(C)n2)cc1[N+](=O)[O-]	.	.	.	82	/	.
Cc1ccc(CN2CCN(c3cccc4[nH]ccc34)CC2)cc1	.	.	.	99	.	.
CCOC(=O)/C(=C/c1ccc(OC(=O)c2ccccc2)cc1)C(C)=O	.	.	.	.	.	.
O=C(NNC(=S)NC(=O)c1ccc(Br)cc1)c1cccc([N+](=O)[O-])c1	?	.	.	99	.	.
O=S(=O)(/C=C/c1ccccc1)Nc1ccc(N2CCOCC2)cc1	.	.	.	95	.	.
SMILES	PolyA inh	CaV13 ICDI inh	PfM18AAP inh	ALR inh	IDE act	IDE cell inh
O=C(Cc1ccc(NS(=O)(=O)c2cccc(C(F)(F)F)c2)cc1)NCCN1CCOCC1	.	.	/	.	.	.
COc1ccc(NC(=O)CCOc2ccccc2C)cc1S(=O)(=O)N1CCCCC1	.	.	/	.	.	.
Nc1nc(CCl)nc(Nc2ccccc2)n1	.	.	.	87.3	.	.
Cc1cccc(-c2c3c(=O)n(C)c(=O)n(C)c3cn2-c2ccc(O)cc2)c1	.	.	.	95	.	.
N#Cc1ccc(COC(=O)CSc2nnc(N)s2)cc1	.	.	.	97	.	.
Nc1[nH]c(C(=O)c2ccccc2)c(-c2ccccc2C(F)(F)F)c1C(=O)c1c[nH]c2ccccc12	/	.	/	/	/	/
CCCN1C(=O)SC(CC(=O)Nc2ccc(C)cc2)C1=O (centres undefined)	.	/	.	.	.	.
COC(=O)c1ccc(C(=O)OCCCc2nc3ccc(N)cc3[nH]2)cc1	.	/	.	90	.	.
COc1ccc2ccccc2c1/C=N/N1C(=O)CSC1=S	.	/	30	/	.	.
Oc1c(Br)cc(Br)cc1C=Nc1cccnc1	.	.	30	/	.	.
CC(Sc1ccc2c(c1)OCCO2)C(=O)Nc1ccc(N2CCOCC2)cc1 (centres undefined)	.	.	.	99	.	.
CC(=O)NC(c1cc(Cl)c2cccnc2c1O)C(C)C (centres undefined)	/	.	/	?	.	.
CN(C)c1ccc(NC(=O)CN2CCN(CC(=O)Nc3ccc(F)cc3)CC2)cc1	.	.	.	98.9	.	.
CC1=C(C)/C(=N\OS(=O)(=O)c2ccc(C)cc2)C=CC1=O	/	.	.	/	.	.
O=C(Nc1nc(=O)n(C(=O)c2cccc(C(F)(F)F)c2)s1)c1ccccc1	.	.	.	97	.	.
NC(=O)c1c(NC(=O)c2ccccc2C(=O)O)sc2c1CCCC2	.	.	.	.	.	.
COc1ccc(CCN(C)C2CCCN(C(=O)c3sccc3C)C2)cc1OC (centres undefined)	.	.	.	.	.	.
O=C(NN1CC(C(=O)OCc2ccccc2F)CC1=O)c1ccccc1 (centres undefined)	.	.	.	.	.	.
COc1ccc(N2CCN(C(=O)c3ccc(CS(=O)(=O)c4ccc(OC)cc4)o3)CC2)cc1	.	.	.	.	.	.
CC(C)(C)c1nnc2sc(SCC(=O)c3ccc4c(c3)OCCO4)nn2c1=O	.	.	.	/	.	.
O=C(CSC1=NCCS1)c1ccc(Cl)cc1	.	/	.	98.4	.	.
O=C(CSCc1ccc(F)cc1)N1CCN(c2ccc(F)cc2)CC1	.	.	.	98	.	.
CSc1nsc(SCC(=O)Nc2ccccc2F)n1	.	.	.	.	.	.
COc1ccc(CCNC(=O)c2cc(-c3cc(C)ccc3O)n[nH]2)cc1OC	.	/	.	96	.	.
CCOC(=O)c1ccc(NC(=O)C(=O)NCC2(c3ccc(OC)cc3)CCOCC2)cc1	.	.	.	/	.	.
COc1ccc(N2C(=O)CSC2c2cccc(F)c2)cc1 (centres undefined)	.	.	.	/	.	.
O=C(Nc1cnccn1)Nc1ccc(Cl)cc1Cl	.	.	.	.	.	.
Cc1c(Cc2ccccc2)sc(N)c1C(N)=O	.	/	42	.	/	.

Bioassay records: PubChem, several laboratories
